# Laboratory results: PubChem BioAssay (EPA / NIEHS)
# Active and inactive are the calls of the source. Rule for the calls: active = hit-call score of the fitted dose curve at least 0.9, where 1 is the maximum; inactive = score below 0.9.
# Read-out: Keratin 19 (KRT19), KRT19 (gene 3880)
# Assay: LTEA_HepaRG_KRT19: Life Technologies and Expression Analysis (LTEA) Assay for Keratin 19 (KRT19) using HepaRG (AID 2283512)
# Settings: mRNA level, 48 h; actives raise or lower the signal
# Protocol: LTEA_HepaRG is a cell based, multiplexed-readout assay that uses HepaRG, a human liver cell line, with measurements taken at 48 hours after chemical dosing on a 96-well plate.LTEA_HepaRG_KRT19 is one of 102 assay component(s) measured in the LTEA HepaRG cell culture assay. It is a marker of Cell proliferation, survival, death.Data from the assay component LTEA_HepaRG_KRT19 was analyzed into 1 endpoint. This assay endpoint, LTEA_HepaRG_KRT19, was analyzed with bidirectional fitting relative to DMSO as the negative control and baseline of activity. Using a type of inducible reporter, measures of mRNA induction for gain or loss-of-signal activity can be used to understand regulation of transcription factor activity. To generalize the intended target to other relatable targets, this assay endpoint is annotated to the filaments intended target family, where the subfamily is keratin.
# A total of 1060 chemcials from the ToxCast library were tested in eight-point concentration-response experiments. Cell culture and cytotoxicity assays were conducted at Thermo Fisher Scientific's Custom Services facility (Madison, WI). A single lot of human HepaRG cells (Thermo Fisher Scientific, Frederick, MD) was used for the cell culture experiments. 96-well format collagen type I coated plates of human HepaRG cells were prepared using established methods. Briefly, cryopreserved HepaRG cells were thawed, plated at a density of approximately 100,000 cells/well in HepaRG Thaw, Plate, and General Purpose media (HPRG770, Thermo Fisher Scientific), and incubated for 48 hours. 0.5% DMSO was selected as vehicle control to balance the requisite need of DMSO in HepaRG cultures to maintain differentiation (for example, baseline metabolism, proportions of hepatocytes vs. cholangiocytes), while enabling further hepatic receptor pathway activation (for example, PXR and CAR) in response to chemical exposure. 48 hours after plating, the culture medium was replaced with HepaRG Serum-Free Incudtion Media. Cells were exposed to each test chemical in duplicate and maintained in CO2 incubators for another 48 hours. Chemical plates were thawed to room temperature and 200x concentrations of treatment groups were prepared. 8-point conentration-reponse curves were made with the highest exposure at 100 uM, followed by half-log dilutions, all in 0.5% DMSO. Each test plate contained variouse controls, induction positive controls (1mM phenobarbital), cytotoxicity positive controls ([…] aflatoxin B1), vehicle controls (0.5% DMSO), and total lysis controls (0.5% DMSO). Cell morphology images were taken using an Essen IncuCyte FLR automated microscope, with six 96-well plates imaged in about 24 minutes. Images were captured and exported and JPEG files. Spent culture media was transfered to black-well plates for the LDH assay, and remaining media was sorted at -80 C for later use. Cells were treated with RLT buffer and frozen until shipped for gene expression analysis. Total RNA was isolated from the cell suspension in 75 uL of Buffer RLT (Qiagen, Germantown, MD 20874) by Quintiles/Expression Analysis (Durham, NC) using a custom isolation procedure. Total RNA from each plate well was transferred to a preamplification plate. Fluidigm's 96.96 Dynamic ArrayTM (Fluidigm, Amsterdam, the Netherlands) technology was used for gene expression analyses by quantitative reverse transcription polymerase chain reaction (qRT-PCR, performed by Quintiles/Expression Analysis, Durham, NC)89. Standard TaqManTM Assays (Applied Biosystems/ThermoFisher Scientific, Foster City, CA) were used to assess the expression of 93 genes selected based on their selectivity and sensitivity to important hepatic receptors known to be modulated by environmental chemicals; importance in human hepatocyte functionality; and hepatotoxicity. […]
Compound,outcome,AC50
O=c1c(O)c(-c2ccc(O)c(O)c2)oc2cc(O)cc(O)c12,inactive,
CNCc1cc(F)ccc1Oc1ccc(Cl)c(Cl)c1,inactive,
c1cc(-c2ccncc2)ccn1,inactive,
O=C(O)CCCCC(=O)O,inactive,
Nc1nc(N)c2nc(CNc3ccc(C(=O)N[C@@H](CCC(=O)O)C(=O)O)cc3)cnc2n1,inactive,
Cc1ccc(N(C)C)cc1,inactive,
C=CCOC(=O)c1ccccc1C(=O)OCC=C,inactive,
Cc1cccc([N+](=O)[O-])c1C,inactive,
COc1ccc(S(=O)(=O)N2C(=O)[C@@](c3ccccc3OC)(N3C[C@H](O)C[C@H]3C(=O)N(C)C)c3cc(Cl)ccc32)c(OC)c1,inactive,
NS(=O)(=O)c1cc2c(cc1Cl)NCNS2(=O)=O,inactive,
Cc1ccc2ncccc2c1,inactive,
Nc1ccccc1N,,3.62 µM (active)
CC(C)c1ccc(C(=O)N=C(N)N)cc1S(C)(=O)=O,inactive,
CCOC(=O)CCC(=O)OCC,inactive,
O=C(O)Cc1ccccc1Nc1c(Cl)cccc1Cl,inactive,
CC(C)(C)c1cc(O)c(C(C)(C)C)cc1O,,77.4 µM (active)
CCc1c(C(=O)NN2CCCCC2)nn(-c2ccc(Cl)cc2Cl)c1-c1ccc(Br)cc1,,50 µM (active)
CCCc1cc(=O)[nH]c(=S)[nH]1,inactive,
COc1cc(S(=O)(=O)O)c(C)cc1N=Nc1c(O)ccc2cc(S(=O)(=O)O)ccc12,inactive,
Cc1cccc(C)c1O,inactive,

Compound,outcome,AC50
CCOc1ccc2c(c1)C(C)=CC(C)(C)N2,inactive,
Cc1c(C(=O)O)c(O)cc2c1C(=O)c1c(O)c([C@@H]3O[C@H](CO)[C@@H](O)[C@H](O)[C@H]3O)c(O)c(O)c1C2=O,inactive,
Cc1nc(C)nc(N2C[C@@H](C)N(c3ccnc([C@@H](C)O)n3)[C@@H](C)C2)n1,inactive,
CCCCCCCCCCCCCCCCCC(=O)O,inactive,
COc1cc(C=O)ccc1O,inactive,
NCCO,inactive,
CC(=O)Oc1ccccc1C(=O)O,inactive,
CCCCCCCCCCO,inactive,
COc1ccc(C)cc1N,inactive,
Cc1cccc(Nc2cc(Cl)nc(SCC(=O)O)n2)c1C,inactive,
CCCCCCOCCO,inactive,
CC1(C)NC(=O)NC1=O,inactive,
Cc1ccccc1Cl,inactive,
CC=Cc1ccc(O)c(OC)c1,inactive,
Oc1ccc2ccccc2c1N=Nc1ccccc1,,3.66 µM (active)
OC[C@@H](O)[C@@H](O)[C@H](O)[C@H](O)CO,inactive,
NC(=O)Cn1c(=O)cc(CCN2CCN(c3nccc4sccc34)CC2)c2ccc(F)cc21,inactive,
NCC1(Cc2noc(=O)[nH]2)CCCCC1,inactive,
CCCCc1ccc2c(n1)[C@@H](c1ccc(OC)cc1C[C@H](C)C(=O)O)[C@H](C(=O)O)[C@H]2c1ccc2c(c1)OCO2,inactive,
CC(=O)OC/C=C(\C)CCC=C(C)C,inactive,
